# Results published in PubChem BioAssay (Tox21).
# Results filed as inconclusive are left out. Unmarked numbers belong to inactive results. The source made the active and inactive calls. Calls come from the whole dose curve; as a rule, active = well fitted cell-killing curve with a large enough effect in the repeat runs; inconclusive = weak or mixed curves, or effect the other way; inactive = flat fitted curve, though single readings scatter. Non-standard residues stand in square brackets, D forms with d. Residues, ends and D or L forms follow the SMILES beside them. *: point of attachment. Sta = CC(C)C[C@H](N)[C@@H](O)CC(=O)O; Isovaleryl = CC(C)CC(=O)*
# Experiment: qHTS assay to identify small molecule agonists of the TGF-beta/Smad signaling pathway - cell viability counter screen (AID 1346829); note: top concentration of the series differs between compounds; nearly all actives have a fitted effect of over 45% in size
# Settings: SBE-bla HEK293T viability, CellTiter-Glo luminescence, 5 h; series mostly up to 76.8 µM
# Excerpt: National Center for Advancing Translational Sciences [NCATS]
# NIH Chemical Genomics Center [NCGC]
# U.S. Environmental Protection Agency [EPA]
# National Institutes of Environmental Health Sciences [NIEHS]
# National Toxicology Program [NTP]
# U.S. Food and Drug Administration [FDA]
# Transforming growth factor beta (TGF-beta) superfamily consists of a large number of structurally related dimeric proteins that act as hormones or local mediators in regulating a wide range of biological functions. This superfamily includes TGF-betas themselves, the bone morphogenetic proteins (BMPs) and the activins. These ligands induce oligomerization of serine/threonine receptor kinases and phosphorylate the cytoplasmic signaling molecules of Smad protein family. CellSensor SBE-bla HEK 293T cell line (Life Technologies, Carlsbad, CA), responsive to TGF-beta was used to screen Tox21 10K compound library for identification of agonists/antagonists of the Smad signaling pathway. This cell line contains a beta-lactamase reporter gene under control of the Smad binding element (SBE) stably integrated into HEK 293T cells. Also cytotoxicity of the compounds was tested in parallel by measuring the cell viability using CellTiter-Glo assay system in the same wells.
# Tox21 Assay Protocol Summary:
# SBE-bla HEK 293T cells were dispensed at 4,000/well in 6 uL of assay medium into black wall/clear-bottom 1536-well plates using a Multidrop Combi (ThermoFisher Scientific, Waltham, MA) dispenser. After the assay plates were incubated at 37 C and 5% CO2 for an overnight, 23 nL of compounds dissolved in DMSO, positive controls or DMSO only was transferred to the assay plate by a Pintool station (Kalypsys, San Diego, CA). The assay plates were incubated at 37 C and 5% CO2 for 5 hr. One uL of LiveBLAzer B/G FRET substrate (Life Technologies) was added using a Flying Reagent Dispenser (FRD, Aurora Discovery, San Diego, CA) and the plates were incubated at room temperature for 2 hr. Fluorescence intensity (405 nm excitation, 460 nm and 530 nm emissions) was measured using an Envision plate reader (PerkinElmer, Shelton, CT). For cytotoxicity read, 4 uL of CellTiter-Glo reagent (Promega Corporation, Madison, WI) was added to each well of the assay plates using FRD. After 30min incubation at room temperature, the luminescence intensity was measured using ViewLux plate reader (PerkinElmer).
# % is set by controls: 0 for no effect and ±100 for the full control effect.
SMILES,outcome,"activity change, negative = cytotoxicity"
CCN1CCN(C(=O)N[C@@H](C(=O)N[C@@H]2C(=O)N3C(C(=O)O)=C(CSc4nnnn4C)CS[C@H]23)c2ccc(O)cc2)C(=O)C1=O,inactive,
CN1C(CCl)Nc2cc(Cl)c(S(N)(=O)=O)cc2S1(=O)=O (stereo not given),inactive,
O=C(O)CCCCCCCCCC(=O)O,inactive,
CC(C)OCCO,inactive,
C/C=C(\C)C=O,inactive,
CCOc1ccccc1OCCN[C@H](C)Cc1ccc(OC)c(S(N)(=O)=O)c1,inactive,
Clc1cc(Cl)c(Cl)c(Cl)c1Cl,inactive,
CC[N+](C)(CC)CC,inactive,
COc1cc(C(=O)NC2CCCNC2)cc(OC)c1OC (stereo not given),inactive,
O=CN1CCCCC1,inactive,
CCCC[O][Al]([O]CCCC)[O]CCCC,inactive,
CC(O)CCCCn1c(=O)c2c(ncn2C)n(C)c1=O (stereo not given),inactive,
COC(=O)/C=C(\C)CCC=C(C)C,inactive,
O=C[C@@H](O)[C@H](O)[C@H](O)CO,inactive,
CC(C)CC(=O)N[C@H](C(=O)N[C@H](C(=O)N[C@@H](CC(C)C)[C@@H](O)CC(=O)N[C@@H](C)C(=O)N[C@@H](CC(C)C)[C@@H](O)CC(=O)O)C(C)C)C(C)C (Isovaleryl-VV[Sta]A[Sta]-OH),inactive,
COc1cc(S(N)(=O)=O)cc(C(=O)O)c1OC,inactive,
c1cc2ccc3ccc4ccc5cccc6c(c1)c2c3c4c56,,8.19% [at 2.72 µM]
CNC(C)=O,inactive,
O=C(OOC(=O)c1ccccc1)c1ccccc1,inactive,
Cc1ccc(S(=O)(=O)NC(=O)NN2CC3CCCC3C2)cc1 (stereo not given),inactive,

SMILES,outcome,"activity change, negative = cytotoxicity"
CCCCCCCCCCCBr,inactive,
C[C@@H]1CC[C@@]2(OC1)O[C@H]1C[C@H]3[C@@H]4CC[C@H]5C[C@@H](O)CC[C@]5(C)[C@H]4CC(=O)[C@]3(C)[C@H]1[C@@H]2C,,-1.03% [at 6.97 µM]
CC(=O)OC1CCC(C(C)(C)C)CC1 (stereo not given),inactive,
CC(C)(C)C(=O)CC(=O)C(C)(C)C,inactive,
CCCCS,inactive,
CC(C)(O)c1ccc(C(C)(C)O)cc1,inactive,
O=Cc1ccc(C(=O)O)cc1,inactive,
CCO[Si](CC(C)C)(OCC)OCC,inactive,
O=c1c(O)c(O)c1=O,inactive,
C=CCN1CCc2nc(N)sc2CC1,inactive,
CCCCCC(=O)CC,inactive,
CCOC(=O)c1ccc(N(C)C)cc1,inactive,
CC(=O)Nc1ccc(S(=O)(=O)Nc2cc(C)on2)cc1,inactive,
CCCCCCCC(=O)N(C)C,inactive,
CC(C)C[P+](C)(CC(C)C)CC(C)C,inactive,
O=S(=O)(O)CC(O)CCl (stereo not given),inactive,
CCCc1ccc(O)c(OC)c1,inactive,
O=C(c1ccccc1)c1cccc(O)c1,inactive,
CC[C@@]1(c2ccccc2)NC(=O)N(C)C1=O,inactive,
Cc1cc(O)c(Cl)cc1C,inactive,
